Assay outcomes: PubChem, The Scripps Research Institute Molecular Screening Center
Compounds with a hit are over-represented: about 3.5% of the library has one in this group of screens.
GPR151 activ = activators of human GPR151; 650,000 tested, 1% active; PathHunter beta-arrestin GPR151 cells, luminescence; activation, % at 11.2 µM; Q8TDV0; in the data active means activation above about 4.9%
FBW7 activator = activators of human E3 ligase FBW7 | Q969H0 | AlphaScreen FBW7–phospho-cyclin E peptide binding, activator screen | normalized activity (activation), % at 26.1 µM | 650,000 tested, 0.13% active; in the data active means normalized activity above about 1.9%;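 further: purified mutant Fbw7 with reduced substrate affinity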
Target sequence (Q969H0 whole entry, looked up): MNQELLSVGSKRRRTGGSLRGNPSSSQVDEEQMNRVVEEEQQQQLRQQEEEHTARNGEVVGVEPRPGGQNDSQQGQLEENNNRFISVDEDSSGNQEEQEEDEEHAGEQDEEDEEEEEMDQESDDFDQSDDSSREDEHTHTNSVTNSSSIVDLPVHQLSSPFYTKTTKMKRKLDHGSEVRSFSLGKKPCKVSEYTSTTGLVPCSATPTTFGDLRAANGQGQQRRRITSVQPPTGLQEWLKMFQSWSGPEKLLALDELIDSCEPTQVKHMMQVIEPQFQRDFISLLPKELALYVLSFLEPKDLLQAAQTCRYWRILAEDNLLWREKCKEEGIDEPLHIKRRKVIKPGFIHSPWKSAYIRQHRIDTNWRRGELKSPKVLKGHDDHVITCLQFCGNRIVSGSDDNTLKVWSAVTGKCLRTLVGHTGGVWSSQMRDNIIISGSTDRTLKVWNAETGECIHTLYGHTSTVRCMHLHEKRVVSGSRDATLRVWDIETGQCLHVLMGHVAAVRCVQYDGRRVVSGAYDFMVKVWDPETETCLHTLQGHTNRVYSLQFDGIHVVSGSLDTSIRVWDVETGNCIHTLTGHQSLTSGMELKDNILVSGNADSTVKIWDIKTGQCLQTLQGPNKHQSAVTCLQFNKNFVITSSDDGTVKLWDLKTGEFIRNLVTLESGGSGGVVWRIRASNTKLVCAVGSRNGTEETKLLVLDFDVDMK
TEAD-YAP block = TEAD-YAP interaction inhibition; 640,000 tested, 1.4% active; HEK-TIYL cells, TEAD-Gal4/YAP UAS-luciferase luminescence; inhibition, % at 9.12 µM; in the data active means inhibition above about 32%
MITF inh = inhibitors of human MITF | AlphaScreen MITF homodimerization, bead proximity signal | inhibition, % at 2.6 µM | 650,000 tested, 0.91% active | AID 1259374; in the data active means inhibition above about 50%
MITF confirm = confirmation of human MITF inhibitors. shares compounds with MITF inh. AlphaScreen MITF homodimerization, biotin/His-MITF beads. inhibition, % at 2.6 µM. 4,700 tested, 16% active. AID 1259372;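 active means inhibition above a cutoff derived from the DMSO control wells, cut at about 28% in these data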;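 further: inhibitors lower the bead chemiluminescence by keeping MITF from dimerizing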
AlphaScreen DR = counter-screen: compounds optically interfering with AlphaScreen; AID 1259373; shares compounds with MITF inh; IC50, µM; 480 tested, 6% active; AlphaScreen optical interference counterscreen, cell-free; call rule not given here
AS interf ctr = optically interferes with AlphaScreen signal; shares compounds with MITF inh; LysRS AlphaScreen counterscreen, signal interference, triplicate; inhibition, % at 2.6 µM; 4,700 tested, 7.6% active;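 active means inhibition above a cutoff derived from the DMSO control wells, cut at about 30% in these data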
A number is an active result; i = inactive; nt = no result shown; ! = not confirmed by another sample.

SMILES | GPR151 activ | FBW7 activator | TEAD-YAP block | MITF inh | MITF confirm | AS interf ctr | others
CCc1cc(OCCCN2CCN(CC)CC2)ccc1Cl | i | i | i | 67.3 | i | i
CC(C)c1ccc(NC(=O)CSc2nc3[nH]ncc3c(=O)n2-c2cccc3ccccc23)cc1 | i | i | i | i | nt | nt
CCOC(=O)CNS(=O)(=O)c1cc(-c2nnc(Nc3cccc(C)c3)c3ccccc23)ccc1C | i | i | i | 79.8 | i | i
COc1ccc(C2=C/C(=C(/C#N)C(N)=O)c3cc(C)ccc3O2)cc1 | i | i | i | i | nt | nt
COc1cccc(NC(=O)Cn2c(C)cc3ccccc3c2=O)c1 | i | i | i | i | nt | nt
CC(=O)N1CCOc2cc(S(=O)(=O)NC(C)(C)C)ccc21 | i | i | i | i | nt | nt
c1ccc(CN2CCN(C3CCCCCC3)CC2)nc1 | i | i | i | 67 | i | i
O=C1NCC2=C1C(c1ccccc1)Nc1ccccc1N2 (stereo not given) | i | i | i | i | nt | nt
CCN(CC)c1nc(Nc2cc(OC)c(OC)c(OC)c2)nc(N2CCN(c3ccccn3)CC2)n1 | i | i | i | i | nt | nt
CCOC(=O)N1CCN(C(=O)Cn2cc3c(n2)CCCCC3)CC1 | i | i | i | i | nt | nt
CCC1(C)Cc2c(sc3nn[nH]c(=O)c23)CO1 (stereo not given) | i | i | i | 94 | i | i
O=C(CN1C(=O)CCC1=O)Nc1ccc2sccc2c1 | i | i | i | i | nt | nt
COc1cc(Nc2nc(SCC(=O)c3ccc(Br)cc3)nc3ccccc23)cc(OC)c1 | i | i | i | i | nt | nt
Cc1ccc(NC(=O)CCC(=O)OC2CCC(C(C)(C)C)CC2)cc1 (stereo not given) | i | i | i | i | nt | nt
COc1ccc(NC(=O)CCc2c(C)nc3cc(-c4ccccc4OC)nn3c2C)cc1 | i | i | i | i | nt | nt
Cc1sc2nc(C3CCCN(C(=O)c4ccco4)C3)[nH]c(=O)c2c1C (stereo not given) | i | i | i | i | nt | nt
CC1(C)CC(=O)C2=C(C1)Nc1ccc3ncccc3c1C2c1ccccc1Cl (stereo not given) | i | i | i | i | nt | nt
O=C1c2cccnc2C(=O)N1c1ccc(F)cc1 | i | i | i | 51.0 | i | i
NC(=O)c1ccc(Oc2ccccc2F)c([N+](=O)[O-])c1 | i | i | i | i | nt | nt
CCOC(=O)N1CCN(c2nc(C)nc3sc(C)c(C)c23)CC1 | i | i | i | i | nt | nt
Cc1cccc(NC(=O)CSc2nsc(SCC(=O)Nc3cccc(C)c3)n2)c1 | i | i | i | i | nt | nt
CCOC(=O)C1=C(C)N=c2s/c(=C\c3cc(Cl)c(OC)c(OC)c3)c(=O)n2C1c1ccc(OCC)cc1 (stereo not given) | i | i | i | 51 | i | i
CCOc1cc(CN2CCN(Cc3cc(OC)c(OC)c(OC)c3)CC2)ccc1OC | i | i | i | 71.4 | i | i
CN1CCCN(Cc2cc(F)ccc2F)CC1 | i | i | i | 70 | i | i
COCCn1c(C)nnc1SCC(N)=O | i | i | i | 82.8 | i | i
SMILES | GPR151 activ | FBW7 activator | TEAD-YAP block | MITF inh | MITF confirm | AS interf ctr | others
CCOc1ccc(CN2CCN(Cc3ccccc3[N+](=O)[O-])CC2)cc1 | i | i | i | 56 | i | i
O=[N+]([O-])c1cccc(N(CC2CO2)S(=O)(=O)c2ccccc2)c1 (stereo not given) | i | i | i | 51 | i | i
C=CCN1C(=O)/C(=C/c2ccco2)S/C1=N/S(=O)(=O)c1ccc(Cl)cc1 | i | i | i | 87 | i | i
CCOc1cc(CN2CCN(C3CCCCC3)CC2)ccc1OC | i | i | i | 64 | i | i
Cc1ccc(S(=O)(=O)N2CCN(CC(=O)Nc3cc(Cl)ccc3C)CC2)cc1C | i | i | i | 53 | i | i
O=C(CN1CCOCC1)Nc1ccccc1N1CCCCCC1 | i | i | i | 69 | i | i
O=C(c1ccc(F)cc1)N1CCN(Cc2cccc(Br)c2)CC1 | i | i | i | 57.5 | i | i
Cc1ccc(Cn2nnc3c(=O)[nH]c(C4CCCN(C(=O)C(C)(C)C)C4)nc32)cc1 (stereo not given) | i | i | i | 67 | i | i
Cc1cn2cc(C(=O)NCC(C)C)nc2s1 | i | i | i | i | nt | nt
O=[N+]([O-])c1cc2c(cc1CN1CCCCCC1)OCO2 | i | i | i | 51.6 | i | i
O=C(CCc1ccccc1)Nc1ccc(C(=O)N2CCCCC2)cc1 | i | i | i | i | nt | nt
OCCCNc1ccc2ncc(-c3cccc4ccccc34)n2n1 | i | i | i | i | nt | nt
CCCN1CCN(C(=O)c2nn(-c3cc(OC)cc(OC)c3)c(=O)c3ccccc23)CC1 | i | i | i | 65 | i | i
COc1cc(CN2CCN(C(=O)c3cccc(F)c3)CC2)cc(OC)c1O | i | i | i | 67.7 | i | i
O=C(c1ccco1)N1CCN(C2CCN(Cc3ccccc3)CC2)CC1 | i | i | i | 60 | i | i
CCOc1ccc(CN2CCN(C(=O)c3cccc(F)c3)CC2)cc1 | i | i | i | 54.6 | i | i
O=C1CSc2ccc(S(=O)(=O)N3CCCC3)cc2N1 | i | i | i | 116.2 | i | i
OCC1CCN(C2CCCN(Cc3ccc4nsnc4c3)C2)CC1 (stereo not given) | i | i | i | i | nt | nt
O=C(Nc1cccc(-c2nc3cc(Cl)ccc3o2)c1)c1cccc2ccccc12 | i | i | i | i | nt | nt
N#CC1(C#N)C(c2cccnc2)C(C(=O)c2ccccc2)N2c3ncccc3C=CC21 (stereo not given) | i | i | i | 71 | i | i
CC1=NN(c2ccccc2)C(=O)/C1=C(/c1ccccc1)N1CCOCC1 | i | i | 40 | i | nt | nt
COc1ccc(CN2CCC(N3CCN(c4ccccc4)CC3)CC2)c(OC)c1 | i | i | i | 60 | i | i
CCOC(=O)C1CCN(S(=O)(=O)c2ccnc3c(OC)cccc23)CC1 | i | i | i | i | nt | nt
Cc1ccc(C)c(CN2CCN(CCOCCO)CC2)c1 | i | i | i | 81 | i | i
O=C(Nc1ccc(Nc2ccc(-n3cccn3)nn2)cc1)c1ccccc1Cl | i | i | i | 58 | i | i
SMILES | GPR151 activ | FBW7 activator | TEAD-YAP block | MITF inh | MITF confirm | AS interf ctr | others
O=C(CN1CCCc2ccccc21)N/N=C/c1ccccc1 | i | i | i | i | nt | nt
CC(C)(C)SCCNC(=O)CN(c1ccc(Cl)cc1Cl)S(C)(=O)=O | i | i | i | i | nt | nt
O=C(c1ccccc1)N1CCN(C(=O)c2cccc(F)c2)CC1 | i | i | i | i | nt | nt
C=C(C)CN1C(=O)NC(CC)(C2CCN(Cc3ccccc3C)CC2)C1=O (stereo not given) | i | i | i | i | nt | nt
CCCCC[C@H](O)/C=C/[C@H]1C(=O)C[C@H](O)[C@@H]1C/C=C\CCCC(=O)O | i | nt | nt | i | nt | nt
Cc1cc(C)nc(Sc2ccc(NC(=O)CCl)cc2)n1 | i | i | i | i | nt | nt
Cc1sc2ncn(CC(N)=O)c(=O)c2c1-c1ccc(Cl)cc1 | i | i | i | i | nt | nt
CS(=O)(=O)N1CCN(C2CCCCC2)CC1 | i | i | i | 58.2 | i | i
